Where a chain is given by its changes, count along the chain named.
B1: ACGCCTTA (ssRNA)
RNA 1: GAGUUCUACAGUCCGACGAUCCCAACACGCCUUACACCUGGAAUUCUCGGGUGCCAA
RNA 2: UGGAGUGUGACAAUGGUGUUUG
DNA 1: GATCGTCGGACTGTAGAACTC
DNA 2: TTGGCACCCGAGAATTCCA
modifications: constant regions annealed to DNA blockers; guide miR-122 5' phosphate
B2: GTATTCCG (ssRNA)
RNA 1: GAGUUCUACAGUCCGACGAUCCCAACGUAUUCCGCACCUGGAAUUCUCGGGUGCCAA
RNA 2: UGGAGUGUGACAAUGGUGUUUG
DNA 1: GATCGTCGGACTGTAGAACTC
DNA 2: TTGGCACCCGAGAATTCCA
modifications: constant regions annealed to DNA blockers; guide miR-122 5' phosphate
B3: GTATTTTA (ssRNA)
RNA 1: B2 RNA 1 with C32U, C33U, G34A
RNA 2: UGGAGUGUGACAAUGGUGUUUG
DNA 1: GATCGTCGGACTGTAGAACTC
DNA 2: TTGGCACCCGAGAATTCCA
modifications: constant regions annealed to DNA blockers; guide miR-122 5' phosphate
B4: GCGCCCTA (ssRNA)
RNA 1: B1 RNA 1 with A27G, U32C
RNA 2: UGGAGUGUGACAAUGGUGUUUG
DNA 1: GATCGTCGGACTGTAGAACTC
DNA 2: TTGGCACCCGAGAATTCCA
modifications: constant regions annealed to DNA blockers; guide miR-122 5' phosphate
B5: ACACCCTG (ssRNA)
RNA 1: B1 RNA 1 with G29A, U32C, A34G
RNA 2: UGGAGUGUGACAAUGGUGUUUG
DNA 1: GATCGTCGGACTGTAGAACTC
DNA 2: TTGGCACCCGAGAATTCCA
modifications: constant regions annealed to DNA blockers; guide miR-122 5' phosphate
B6: GCGCTTTA (ssRNA)
RNA 1: B1 RNA 1 with A27G, C31U
RNA 2: UGGAGUGUGACAAUGGUGUUUG
DNA 1: GATCGTCGGACTGTAGAACTC
DNA 2: TTGGCACCCGAGAATTCCA
modifications: constant regions annealed to DNA blockers; guide miR-122 5' phosphate
B7: ATATCTTA (ssRNA)
RNA 1: B1 RNA 1 with C28U, G29A, C30U
RNA 2: UGGAGUGUGACAAUGGUGUUUG
DNA 1: GATCGTCGGACTGTAGAACTC
DNA 2: TTGGCACCCGAGAATTCCA
modifications: constant regions annealed to DNA blockers; guide miR-122 5' phosphate
B8: GCGCCCTG (ssRNA)
RNA 1: B1 RNA 1 with A27G, U32C, A34G
RNA 2: UGGAGUGUGACAAUGGUGUUUG
DNA 1: GATCGTCGGACTGTAGAACTC
DNA 2: TTGGCACCCGAGAATTCCA
modifications: constant regions annealed to DNA blockers; guide miR-122 5' phosphate
B9: ATGTCCTA (ssRNA)
RNA 1: B1 RNA 1 with C28U, C30U, U32C
RNA 2: UGGAGUGUGACAAUGGUGUUUG
DNA 1: GATCGTCGGACTGTAGAACTC
DNA 2: TTGGCACCCGAGAATTCCA
modifications: constant regions annealed to DNA blockers; guide miR-122 5' phosphate
B10: ATATTCTA (ssRNA)
RNA 1: B2 RNA 1 with G27A, C33U, G34A
RNA 2: UGGAGUGUGACAAUGGUGUUUG
DNA 1: GATCGTCGGACTGTAGAACTC
DNA 2: TTGGCACCCGAGAATTCCA
modifications: constant regions annealed to DNA blockers; guide miR-122 5' phosphate
B11: GTGCTTCA (ssRNA)
RNA 1: B1 RNA 1 with A27G, C28U, C31U, U33C
RNA 2: UGGAGUGUGACAAUGGUGUUUG
DNA 1: GATCGTCGGACTGTAGAACTC
DNA 2: TTGGCACCCGAGAATTCCA
modifications: constant regions annealed to DNA blockers; guide miR-122 5' phosphate
B12: ACACTTTG (ssRNA)
RNA 1: B1 RNA 1 with G29A, C31U, A34G
RNA 2: UGGAGUGUGACAAUGGUGUUUG
DNA 1: GATCGTCGGACTGTAGAACTC
DNA 2: TTGGCACCCGAGAATTCCA
modifications: constant regions annealed to DNA blockers; guide miR-122 5' phosphate
B13: GTGCTTTG (ssRNA)
RNA 1: B1 RNA 1 with A27G, C28U, C31U, A34G
RNA 2: UGGAGUGUGACAAUGGUGUUUG
DNA 1: GATCGTCGGACTGTAGAACTC
DNA 2: TTGGCACCCGAGAATTCCA
modifications: constant regions annealed to DNA blockers; guide miR-122 5' phosphate
B14: GCGCTCTA (ssRNA)
RNA 1: B1 RNA 1 with A27G, C31U, U32C
RNA 2: UGGAGUGUGACAAUGGUGUUUG
DNA 1: GATCGTCGGACTGTAGAACTC
DNA 2: TTGGCACCCGAGAATTCCA
modifications: constant regions annealed to DNA blockers; guide miR-122 5' phosphate
B15: GTATTCTA (ssRNA)
RNA 1: B2 RNA 1 with C33U, G34A
RNA 2: UGGAGUGUGACAAUGGUGUUUG
DNA 1: GATCGTCGGACTGTAGAACTC
DNA 2: TTGGCACCCGAGAATTCCA
modifications: constant regions annealed to DNA blockers; guide miR-122 5' phosphate
B16: GTGTTCCA (ssRNA)
RNA 1: B2 RNA 1 with A29G, G34A
RNA 2: UGGAGUGUGACAAUGGUGUUUG
DNA 1: GATCGTCGGACTGTAGAACTC
DNA 2: TTGGCACCCGAGAATTCCA
modifications: constant regions annealed to DNA blockers; guide miR-122 5' phosphate
B17: GCATTCTA (ssRNA)
RNA 1: B2 RNA 1 with U28C, C33U, G34A
RNA 2: UGGAGUGUGACAAUGGUGUUUG
DNA 1: GATCGTCGGACTGTAGAACTC
DNA 2: TTGGCACCCGAGAATTCCA
modifications: constant regions annealed to DNA blockers; guide miR-122 5' phosphate
B18: ACATTCCG (ssRNA)
RNA 1: B2 RNA 1 with G27A, U28C
RNA 2: UGGAGUGUGACAAUGGUGUUUG
DNA 1: GATCGTCGGACTGTAGAACTC
DNA 2: TTGGCACCCGAGAATTCCA
modifications: constant regions annealed to DNA blockers; guide miR-122 5' phosphate
B19: ATGCTTTA (ssRNA)
RNA 1: B1 RNA 1 with C28U, C31U
RNA 2: UGGAGUGUGACAAUGGUGUUUG
DNA 1: GATCGTCGGACTGTAGAACTC
DNA 2: TTGGCACCCGAGAATTCCA
modifications: constant regions annealed to DNA blockers; guide miR-122 5' phosphate
B20: GCATTTTA (ssRNA)
RNA 1: B1 RNA 1 with A27G, G29A, C30U, C31U
RNA 2: UGGAGUGUGACAAUGGUGUUUG
DNA 1: GATCGTCGGACTGTAGAACTC
DNA 2: TTGGCACCCGAGAATTCCA
modifications: constant regions annealed to DNA blockers; guide miR-122 5' phosphate
B21: ACGCTCTA (ssRNA)
RNA 1: B1 RNA 1 with C31U, U32C
RNA 2: UGGAGUGUGACAAUGGUGUUUG
DNA 1: GATCGTCGGACTGTAGAACTC
DNA 2: TTGGCACCCGAGAATTCCA
modifications: constant regions annealed to DNA blockers; guide miR-122 5' phosphate
B22: GCGTTCTA (ssRNA)
RNA 1: B1 RNA 1 with A27G, C30U, C31U, U32C
RNA 2: UGGAGUGUGACAAUGGUGUUUG
DNA 1: GATCGTCGGACTGTAGAACTC
DNA 2: TTGGCACCCGAGAATTCCA
modifications: constant regions annealed to DNA blockers; guide miR-122 5' phosphate

What follows are binders tested against AGO2 L192P (Homo sapiens, UniProt Q9UKV8 1-859, L192P;S387D;S824A;S828D;S831D;S834A) (assay: RNA Bind-n-Seq (nitrocellulose filter binding and sequencing); miR-122 guide loaded in AGO2; 60 min incubation; 30 mM Tris pH 8.0, 100 mM potassium acetate, 2 mM magnesium acetate, 0.5 mM TCEP, 0.005% NP-40, 0.01 mg/ml yeast tRNA; 3 nM AGO2-miR-122, 100 nM RNA library; 60; high values mean tight binding). Details: protein: recombinant; tags: His6 (N-terminal, pFastBac HTA).
Outline: (§1)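 Fold enrichment is each target's read fraction divided by its read fraction in the input library. Sf9 insect cells expressed His-tagged AGO2 from baculovirus; the protein was loaded with a synthetic guide RNA and purified by Ni-NTA and a biotinylated capture oligo. The bound RNA was extracted, reverse-transcribed, barcode-amplified and sequenced on Illumina.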

Sequence of AGO2 L192P (Q9UKV8 whole entry L192P/S387D/S824A/S828D/S831D/S834A): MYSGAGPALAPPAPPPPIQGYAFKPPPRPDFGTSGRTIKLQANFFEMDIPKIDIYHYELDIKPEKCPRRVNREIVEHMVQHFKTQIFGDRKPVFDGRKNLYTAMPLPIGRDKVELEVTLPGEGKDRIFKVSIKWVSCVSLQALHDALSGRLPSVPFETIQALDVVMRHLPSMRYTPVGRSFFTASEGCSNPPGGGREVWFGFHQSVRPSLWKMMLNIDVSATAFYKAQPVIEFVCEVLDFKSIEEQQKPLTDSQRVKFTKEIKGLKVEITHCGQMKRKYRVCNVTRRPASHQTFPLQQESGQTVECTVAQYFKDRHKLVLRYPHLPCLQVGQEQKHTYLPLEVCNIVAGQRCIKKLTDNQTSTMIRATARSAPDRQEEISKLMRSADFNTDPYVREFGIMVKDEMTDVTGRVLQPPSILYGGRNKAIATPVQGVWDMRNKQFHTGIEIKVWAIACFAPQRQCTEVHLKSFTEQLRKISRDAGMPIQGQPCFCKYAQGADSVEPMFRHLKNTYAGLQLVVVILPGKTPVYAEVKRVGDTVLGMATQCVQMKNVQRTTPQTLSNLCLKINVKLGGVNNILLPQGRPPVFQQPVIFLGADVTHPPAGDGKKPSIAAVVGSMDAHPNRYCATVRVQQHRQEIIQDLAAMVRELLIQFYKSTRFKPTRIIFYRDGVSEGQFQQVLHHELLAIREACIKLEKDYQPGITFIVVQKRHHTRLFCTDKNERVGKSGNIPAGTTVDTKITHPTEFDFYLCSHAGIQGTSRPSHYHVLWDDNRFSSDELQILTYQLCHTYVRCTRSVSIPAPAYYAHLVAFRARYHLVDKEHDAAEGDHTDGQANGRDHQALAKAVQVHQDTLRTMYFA

In order of rising binding signal:
1. B18  0.382 fold enrichment over input
2. B12  0.388 fold enrichment over input
3. B8  0.424 fold enrichment over input
4. B21  0.429 fold enrichment over input
5. B2  0.43 fold enrichment over input
6. B15  0.434 fold enrichment over input
7. B16  0.444 fold enrichment over input
8. B22  0.449 fold enrichment over input
9. B13  0.45 fold enrichment over input
10. B17  0.45 fold enrichment over input
11. B10  0.453 fold enrichment over input
12. B7  0.456 fold enrichment over input
13. B14  0.459 fold enrichment over input
14. B5  0.472 fold enrichment over input
15. B20  0.476 fold enrichment over input
16. B3  0.481 fold enrichment over input
17. B19  0.487 fold enrichment over input
18. B4  0.492 fold enrichment over input
19. B1  0.493 fold enrichment over input
20. B6  0.493 fold enrichment over input
21. B9  0.506 fold enrichment over input
22. B11  0.507 fold enrichment over input

What follows are binders tested against AGO2 A367P (Homo sapiens, UniProt Q9UKV8 1-859, A367P;S387D;S824A;S828D;S831D;S834A) in the same assay as above. Details: protein: recombinant; tags: His6 (N-terminal, pFastBac HTA).
Outline: as §1

Sequence of AGO2 A367P (Q9UKV8 whole entry A367P/S387D/S824A/S828D/S831D/S834A): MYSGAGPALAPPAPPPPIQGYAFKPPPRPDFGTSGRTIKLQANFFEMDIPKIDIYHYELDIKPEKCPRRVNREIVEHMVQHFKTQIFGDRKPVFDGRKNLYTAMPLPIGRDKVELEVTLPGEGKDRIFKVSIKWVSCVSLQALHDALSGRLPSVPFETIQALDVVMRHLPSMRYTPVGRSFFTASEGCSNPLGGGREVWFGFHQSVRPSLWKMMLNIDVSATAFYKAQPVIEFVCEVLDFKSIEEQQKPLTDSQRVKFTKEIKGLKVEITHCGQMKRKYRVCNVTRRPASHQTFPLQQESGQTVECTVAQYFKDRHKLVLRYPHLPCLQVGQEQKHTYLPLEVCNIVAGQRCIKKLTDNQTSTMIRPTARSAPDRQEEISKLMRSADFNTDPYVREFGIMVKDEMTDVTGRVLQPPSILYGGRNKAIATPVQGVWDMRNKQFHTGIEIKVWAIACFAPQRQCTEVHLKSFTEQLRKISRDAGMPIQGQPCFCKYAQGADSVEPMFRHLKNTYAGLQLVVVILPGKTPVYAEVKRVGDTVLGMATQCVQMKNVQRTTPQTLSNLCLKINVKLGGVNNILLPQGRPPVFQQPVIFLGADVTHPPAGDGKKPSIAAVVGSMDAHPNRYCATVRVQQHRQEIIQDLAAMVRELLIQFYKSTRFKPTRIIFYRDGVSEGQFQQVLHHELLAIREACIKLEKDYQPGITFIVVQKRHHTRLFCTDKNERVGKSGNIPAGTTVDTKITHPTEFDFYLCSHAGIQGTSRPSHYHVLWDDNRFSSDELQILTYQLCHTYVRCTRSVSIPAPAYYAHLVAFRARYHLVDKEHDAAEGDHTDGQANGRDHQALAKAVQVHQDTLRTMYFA

In order of falling binding signal:
1. B9  0.238 fold enrichment over input
2. B1  0.221 fold enrichment over input
3. B11  0.218 fold enrichment over input
4. B5  0.217 fold enrichment over input
5. B6  0.201 fold enrichment over input
6. B16  0.197 fold enrichment over input
7. B4  0.195 fold enrichment over input
8. B14  0.19 fold enrichment over input
9. B17  0.181 fold enrichment over input
10. B10  0.18 fold enrichment over input
11. B20  0.18 fold enrichment over input
12. B7  0.179 fold enrichment over input
13. B12  0.177 fold enrichment over input
14. B13  0.177 fold enrichment over input
15. B19  0.175 fold enrichment over input
16. B21  0.173 fold enrichment over input
17. B8  0.172 fold enrichment over input
18. B22  0.169 fold enrichment over input
19. B3  0.166 fold enrichment over input
20. B15  0.164 fold enrichment over input
21. B2  0.158 fold enrichment over input
22. B18  0.156 fold enrichment over input

The binders below were run against AGO2 T357M (Homo sapiens, UniProt Q9UKV8 1-859, T357M;S387D;S824A;S828D;S831D;S834A) in the same assay as above. Details: protein: recombinant; tags: His6 (N-terminal, pFastBac HTA).
Outline: as §1

Sequence of AGO2 T357M (Q9UKV8 whole entry T357M/S387D/S824A/S828D/S831D/S834A): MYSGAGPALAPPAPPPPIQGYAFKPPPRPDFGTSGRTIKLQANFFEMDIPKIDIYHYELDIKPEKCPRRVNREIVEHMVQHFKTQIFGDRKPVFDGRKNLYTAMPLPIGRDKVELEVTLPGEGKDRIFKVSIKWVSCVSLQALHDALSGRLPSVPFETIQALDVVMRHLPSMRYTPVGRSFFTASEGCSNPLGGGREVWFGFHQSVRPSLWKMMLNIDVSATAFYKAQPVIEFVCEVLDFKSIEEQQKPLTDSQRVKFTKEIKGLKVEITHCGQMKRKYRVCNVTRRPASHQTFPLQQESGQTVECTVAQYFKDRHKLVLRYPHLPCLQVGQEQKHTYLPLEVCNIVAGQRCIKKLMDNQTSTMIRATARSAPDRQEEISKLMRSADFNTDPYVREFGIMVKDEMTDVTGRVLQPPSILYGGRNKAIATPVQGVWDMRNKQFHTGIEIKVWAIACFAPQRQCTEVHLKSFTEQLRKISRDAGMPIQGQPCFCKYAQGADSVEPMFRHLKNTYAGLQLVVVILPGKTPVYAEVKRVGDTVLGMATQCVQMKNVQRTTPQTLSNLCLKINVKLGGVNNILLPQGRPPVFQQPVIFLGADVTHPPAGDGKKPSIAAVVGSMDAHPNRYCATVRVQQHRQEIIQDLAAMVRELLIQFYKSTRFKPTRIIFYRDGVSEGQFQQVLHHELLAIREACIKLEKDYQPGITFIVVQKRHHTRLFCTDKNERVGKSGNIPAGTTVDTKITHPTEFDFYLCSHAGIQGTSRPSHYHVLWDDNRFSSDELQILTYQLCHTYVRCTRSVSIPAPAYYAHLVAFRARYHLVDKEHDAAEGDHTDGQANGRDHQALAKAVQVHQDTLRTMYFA

In order of falling binding signal:
1. B4  0.721 fold enrichment over input
2. B6  0.695 fold enrichment over input
3. B8  0.675 fold enrichment over input
4. B20  0.643 fold enrichment over input
5. B14  0.635 fold enrichment over input
6. B10  0.631 fold enrichment over input
7. B17  0.63 fold enrichment over input
8. B1  0.625 fold enrichment over input
9. B2  0.624 fold enrichment over input
10. B13  0.623 fold enrichment over input
11. B3  0.617 fold enrichment over input
12. B11  0.615 fold enrichment over input
13. B22  0.609 fold enrichment over input
14. B15  0.606 fold enrichment over input
15. B7  0.593 fold enrichment over input
16. B9  0.592 fold enrichment over input
17. B19  0.582 fold enrichment over input
18. B5  0.558 fold enrichment over input
19. B16  0.556 fold enrichment over input
20. B21  0.54 fold enrichment over input
21. B12  0.494 fold enrichment over input
22. B18  0.428 fold enrichment over input

What follows are binders tested against AGO2 F182del (Homo sapiens, UniProt Q9UKV8 1-859, S387D;S824A;S828D;S831D;S834A;del182-182) in the same assay as above. Details: protein: recombinant; tags: His6 (N-terminal, pFastBac HTA).
Outline: as §1

Sequence of AGO2 F182del (Q9UKV8 other isoform, or with tags, fused parts or gaps S387D;S824A;S828D;S831D;S834A;del182-182): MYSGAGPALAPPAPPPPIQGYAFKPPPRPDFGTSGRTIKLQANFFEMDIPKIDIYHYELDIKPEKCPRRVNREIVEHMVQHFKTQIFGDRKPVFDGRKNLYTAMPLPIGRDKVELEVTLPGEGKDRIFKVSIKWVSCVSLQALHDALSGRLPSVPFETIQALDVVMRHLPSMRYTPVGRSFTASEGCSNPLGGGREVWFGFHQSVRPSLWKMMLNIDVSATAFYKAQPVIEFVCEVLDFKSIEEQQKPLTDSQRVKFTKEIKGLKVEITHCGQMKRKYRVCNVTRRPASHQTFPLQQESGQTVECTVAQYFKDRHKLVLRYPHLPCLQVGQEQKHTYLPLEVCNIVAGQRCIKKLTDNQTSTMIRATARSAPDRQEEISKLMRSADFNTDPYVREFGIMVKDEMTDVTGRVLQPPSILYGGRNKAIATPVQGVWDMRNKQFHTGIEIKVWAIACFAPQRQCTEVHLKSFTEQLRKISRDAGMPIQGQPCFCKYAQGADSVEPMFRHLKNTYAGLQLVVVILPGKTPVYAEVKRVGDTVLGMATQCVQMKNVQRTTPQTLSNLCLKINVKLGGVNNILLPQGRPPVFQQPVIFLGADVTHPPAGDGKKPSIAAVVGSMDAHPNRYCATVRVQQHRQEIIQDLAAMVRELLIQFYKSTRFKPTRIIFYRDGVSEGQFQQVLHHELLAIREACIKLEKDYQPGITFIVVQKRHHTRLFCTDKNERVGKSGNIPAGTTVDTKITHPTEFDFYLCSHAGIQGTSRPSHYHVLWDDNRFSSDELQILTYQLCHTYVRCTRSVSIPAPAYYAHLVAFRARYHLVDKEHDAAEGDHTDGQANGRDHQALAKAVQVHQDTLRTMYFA

In order of falling binding signal:
1. B5  0.942 fold enrichment over input
2. B9  0.262 fold enrichment over input
3. B1  0.246 fold enrichment over input
4. B11  0.235 fold enrichment over input
5. B18  0.178 fold enrichment over input
6. B16  0.125 fold enrichment over input
7. B20  0.123 fold enrichment over input
